# Unmarked numbers belong to inactive results. Inconclusive results are not listed. Entries that show only a call come without a potency. Calls of active or inactive are those of the source. Unless noted, the call rests on the fitted dose curve; in most records, active means well fitted curve in the direction sought with a large enough effect in the repeat runs; inconclusive means weak or mixed curves; inactive means no such curve, though single readings can be large; an effect the other way counts as inactive or inconclusive.
# How the values were obtained:
# [1] = qHTS assay to identify small molecule antagonists of the estrogen related receptor (ERR) signaling pathway from Tox21 library - cell viability counter screen (AID 1224834); further: nearly all actives have a fitted effect of over 30% in size
# How it was run: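 Viability readout (CellTiter-Fluor fluorescence, 30 min at 37 C) multiplexed with the ERR assay; cells treated 17.5 h at 37 C with compounds delivered in DMSO.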
# [2] = target: Luciferin 4-monooxygenase (Photinus pyralis) (UniProt P08659); assay: qHTS assay to identify small molecule inhibitors of firefly luciferase (AID 1224835); further: nearly all actives have a fitted effect of over 25% in size; further: potency means the concentration at half of the fitted maximal effect
# How it was run: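 Biochemical qHTS: compounds run as interplate titrations against purified firefly enzyme, with D-luciferin and ATP each at its KM concentration. Light output recorded by CCD imaging.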
# [3] = qHTS assay to identify small molecule agonists of the constitutive androstane receptor (CAR) signaling pathway - cell viability counter screen (AID 1224836); further: nearly all actives have a fitted effect of over 45% in size
# How it was run: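 Counter screen multiplexed with the CAR reporter readout: HepG2 cells co-transfected with hCAR and the CYP2B6-2.2kb construct receive a 15-concentration compound series and 0.75 uM PK11195 (final), then CellTiter-Fluor fluorescence is read after 23 h.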
# [4] = qHTS assay to identify small molecule antagonists of the constitutive androstane receptor (CAR) signaling pathway - cell viability counter screen (AID 1224837); further: nearly all actives have a fitted effect of over 45% in size
# How it was run: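 Fluorescence from CellTiter-Fluor served as the viability signal. Human hepatoma HepG2 cells stably bearing hCAR and CYP2B6-2.2kb received compound plus CITCO (50 nM final) for 23 hr.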
# [5] = qHTS assay to identify small molecule antagonists of the estrogen related receptor signaling pathway with the pleiotropic PPARgamma coactivator (PGC) from Tox21 10K library - cell viability counter screen (AID 1224840; active means well fitted cell-killing curve with a large enough effect in the repeat runs, not every such curve was filed as active; further: nearly all actives have a fitted effect of over 40% in size)
# How it was run: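 Compounds in DMSO, alongside positive and negative controls, were pinned onto PGC/ERR cells (2,000 per well). Exposure lasted 17.5 hours at 37 C, followed by a 30-minute CellTiter-Fluor incubation and fluorescence reading.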
# [6] = qHTS assay to identify small molecule antagonists of the estrogen related receptor signaling pathway with the pleiotropic PPARgamma coactivator (PGC) from Tox21 10K library (AID 1224841; call rule not given here; further: actives are mostly falling curves and most rising ones were filed inactive; nearly all actives have a fitted effect of over 50% in size)
# How it was run: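 Compound exposure ran 18 hours at 37 C in PGC/ERR cells (2,000/well) that had first rested 6 hours in a 37 C/5% CO2 incubator. Luciferase activity was then detected with One-Glo after a 30-minute room-temperature step.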
# [7] = qHTS assay to identify small molecule agonists of the estrogen related receptor signaling pathway with the pleiotropic PPARgamma coactivator (PGC) from Tox21 10K library (AID 1224842); further: nearly all actives have a fitted effect of over 15% in size
# How it was run: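 PGC/ERR reporter cell line, 2,000 cells per well, incubated 6 h at 37 C before 23 nL compound in DMSO was added. After 18 h at 37 C, One-Glo luminescence read following 30 min at room temperature.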
# [8] = target: Thyrotropin receptor (Homo sapiens) (UniProt P16473); assay: qHTS assay to identify small molecule agonists of the thyroid stimulating hormone receptor (TSHR) signaling pathway (AID 1224843; calls by dose curve; further: nearly all actives have a fitted effect of over 45% in size)
# How it was run: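 TSHR-HEK293 cells in agonist mode, 30 min room-temperature step, then cAMP measured by competitive HTRF (cAMP-d2 with anti-cAMP cryptate) after 1 h at room temperature. Tested at 15 concentrations in triplicate.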
# [9] = qHTS assay to identify small molecule agonists of the hypoxia (HIF-1) signaling pathway - cell viability counter screen (AID 1224844; calls by dose curve; further: nearly all actives have a fitted effect of over 50% in size)
# How it was run: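 Luminescent ATP content (CellTiter-Glo, 30 min, room temperature) served as the viability measure in HRE-bla ME-180 cells exposed to compounds for 17 hrs in low-serum medium (0.5% dialyzed FBS).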
# [10] = qHTS assay to identify small molecule agonists of H2AX (AID 1224845; active means well fitted activation curve with a large enough effect in the signal ratio in the repeat runs, not every such curve was filed as active; the % refers to the signal ratio)
# How it was run: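 Wild-type CHO-K1 cells, plated overnight, exposed 3hr at 37C to 15 concentrations (0.76% DMSO final). Lysed, then HTRF anti-pH2AX (S139) cryptate and anti-H2AX-d2 antibodies, 24 hr room temperature; 665/620 nm emission read.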
# [11] = qHTS assay to identify small molecule agonists of the hypoxia (HIF-1) signaling pathway (AID 1224846; active means well fitted activation curve with a large enough effect in the signal ratio in the repeat runs, not every such curve was filed as active; the % refers to the signal ratio)
# How it was run: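 Measured by blue/green FRET after loading CCF4-AM: beta-lactamase expressed from a hypoxia response element in ME-180 cells. Test agents were delivered in DMSO and left 17 hrs; cells had been plated 5 hrs earlier in low-serum (0.5% dialyzed FBS) medium.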
# [12] = qHTS assay to identify small molecule antagonists of the estrogen related receptor (ERR) signaling pathway from Tox21 library (AID 1224848); further: nearly all actives have a fitted effect of over 50% in size
# How it was run: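 ERR reporter cell line (from NTP) seeded 2,000 cells/well, rested 6 h at 37 C/5% CO2, then pin-dosed with compounds in DMSO. After 18 h at 37 C, ONE-Glo added; luminescence read after 30 min at room temperature.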
# [13] = qHTS assay to identify small molecule agonists of the estrogen related receptor (ERR) signaling pathway from Tox21 library (AID 1224849; calls by dose curve; further: nearly all actives have a fitted effect of over 15% in size); conditions: ERR reporter cell line, ONE-Glo luciferase, 18 h; at 92.4 µM (top of the series) unless noted
# How it was run: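 We plated ERR reporter cells, waited 6 h, added compounds in DMSO by pin tool and incubated them 18 h at 37 C. ONE-Glo was then added and luminescence read after 30 min.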
# [14] = qHTS RealTime-Glo MT Cell Viability Assay in HepG2 cells - 24 hour (AID 1224867); further: nearly all actives have a fitted effect of over 50% in size
# How it was run: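 Cells + NanoLuc/prosubstrate dispensed (600 cells/well) → 5 h at 37 C/5% CO2 → compounds in DMSO transferred → 40 h incubation at 37 C, luminescence read at 0, 8, 16, 24, 32, 40 h.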
# [15] = qHTS RealTime-Glo MT Cell Viability Assay in HEK293 cells - 32 hour (AID 1224868)
# How it was run: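 Tox21 10K qHTS, HEK293, 600 cells/well, RealTime-Glo reagent co-dispensed with cells; 5 h preincubation, compound by pintool, 37 C, luminescence at 0–40 h.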
# [16] = A CellTox Green Cytotoxicity Assay to monitor cytotoxicity in HEK293 cells - 0 hour (AID 1224869); further: nearly all actives have a fitted effect of over 50% in size
# How it was run: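 Each value comes from one timepoint of a single continuous run in which HEK293 cells with CellTox Green were exposed to compound for up to 40 h at 37 C, dye fluorescence rising with cell death.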
# [17] = qHTS assay to identify small molecule agonists of H2AX - cell viability counter screen (AID 1224847; calls by dose curve; further: top concentration of the series differs between compounds; nearly all actives have a fitted effect of over 30% in size)
# How it was run: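 We seed wild-type CHO-K1 cells overnight, treat them for 3 hr at 37C with compounds in 15-concentration series, and quantify remaining viability by CellTiter-Glo luminescence.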
# [18] = target: Nuclear receptor subfamily 1 group I member 3 (Homo sapiens) (UniProt Q14994); assay: qHTS assay to identify small molecule antagonists of the constitutive androstane receptor (CAR) signaling pathway (AID 1224838);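 further: HepG2 cells stably expressing hCAR with CYP2B6 luciferase reporter stimulated by CITCO; nearly all actives have a fitted effect of over 40% in size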
# How it was run: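 Quantitative HTS in double-stable HepG2-CYP2B6-hCAR cells. After 4 h plating, cells get compound (15 concentrations) and CITCO at 50 nM final, incubate 24 h at 37 C, then ONE-Glo luminescence is read.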
# [19] = target: Nuclear receptor subfamily 1 group I member 3 (Homo sapiens) (UniProt Q14994); assay: qHTS assay to identify small molecule agonists of the constitutive androstane receptor (CAR) signaling pathway (AID 1224839); further: potency means the concentration at half of the fitted maximal effect; nearly all actives have a fitted effect of over 15% in size
# How it was run: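 A 15-concentration quantitative screen uses HepG2 cells co-transfected stably with human CAR and CYP2B6-2.2kb reporter. Treatment lasts 24 h with 0.75 uM PK11195 final present; ONE-Glo luminescence is the signal.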
# Chain of Luciferin 4-monooxygenase (Photinus pyralis) (P08659 whole entry, looked up): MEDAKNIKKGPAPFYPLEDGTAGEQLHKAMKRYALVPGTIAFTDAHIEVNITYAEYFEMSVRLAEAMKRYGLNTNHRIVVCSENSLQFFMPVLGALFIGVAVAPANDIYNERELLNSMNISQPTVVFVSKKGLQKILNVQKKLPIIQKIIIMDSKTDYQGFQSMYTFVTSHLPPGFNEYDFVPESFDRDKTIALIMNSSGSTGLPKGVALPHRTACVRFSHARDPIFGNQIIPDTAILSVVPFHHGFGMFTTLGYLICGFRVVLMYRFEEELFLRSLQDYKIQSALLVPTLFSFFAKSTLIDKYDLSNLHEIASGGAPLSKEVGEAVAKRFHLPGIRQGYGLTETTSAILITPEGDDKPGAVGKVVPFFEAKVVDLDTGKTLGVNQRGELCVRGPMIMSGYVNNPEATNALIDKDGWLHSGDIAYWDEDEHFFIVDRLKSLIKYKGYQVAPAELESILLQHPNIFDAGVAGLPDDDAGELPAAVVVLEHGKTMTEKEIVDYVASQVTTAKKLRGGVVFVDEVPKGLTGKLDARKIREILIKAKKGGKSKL
# Chain of Thyrotropin receptor (Homo sapiens) (P16473 whole entry, looked up): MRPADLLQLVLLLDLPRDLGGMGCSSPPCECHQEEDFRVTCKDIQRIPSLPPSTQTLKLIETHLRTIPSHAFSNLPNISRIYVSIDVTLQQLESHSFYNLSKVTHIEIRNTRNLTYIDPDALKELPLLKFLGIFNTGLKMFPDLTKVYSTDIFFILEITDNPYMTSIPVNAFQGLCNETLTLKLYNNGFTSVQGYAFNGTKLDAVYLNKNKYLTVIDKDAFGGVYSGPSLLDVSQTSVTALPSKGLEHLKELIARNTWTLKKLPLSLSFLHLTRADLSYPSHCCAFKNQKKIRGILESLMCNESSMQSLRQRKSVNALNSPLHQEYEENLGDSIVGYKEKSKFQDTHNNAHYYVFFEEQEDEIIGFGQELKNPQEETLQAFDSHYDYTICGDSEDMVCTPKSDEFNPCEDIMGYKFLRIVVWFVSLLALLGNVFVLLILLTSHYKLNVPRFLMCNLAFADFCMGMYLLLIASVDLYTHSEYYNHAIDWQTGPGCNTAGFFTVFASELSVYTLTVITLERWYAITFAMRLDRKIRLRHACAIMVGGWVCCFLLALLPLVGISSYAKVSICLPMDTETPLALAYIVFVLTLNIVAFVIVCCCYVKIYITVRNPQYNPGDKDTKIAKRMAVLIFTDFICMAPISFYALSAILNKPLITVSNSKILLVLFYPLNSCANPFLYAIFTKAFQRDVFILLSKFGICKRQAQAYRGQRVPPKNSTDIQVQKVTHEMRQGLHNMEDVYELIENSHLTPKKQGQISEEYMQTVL
# Chain of Nuclear receptor subfamily 1 group I member 3 (Homo sapiens) (Q14994 whole entry, looked up): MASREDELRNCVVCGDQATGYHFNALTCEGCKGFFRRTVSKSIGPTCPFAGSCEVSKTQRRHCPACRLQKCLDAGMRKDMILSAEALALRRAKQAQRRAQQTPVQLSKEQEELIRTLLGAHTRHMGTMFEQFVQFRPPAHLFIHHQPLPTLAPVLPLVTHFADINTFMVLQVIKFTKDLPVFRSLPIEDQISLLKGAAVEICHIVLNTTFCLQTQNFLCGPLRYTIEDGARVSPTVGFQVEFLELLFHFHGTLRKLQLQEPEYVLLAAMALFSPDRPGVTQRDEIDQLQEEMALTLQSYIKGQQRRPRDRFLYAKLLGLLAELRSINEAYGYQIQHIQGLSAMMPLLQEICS
SMILES,Potency [1],Potency [2],Potency [3],Potency [4],Potency [5],Potency [6],Potency [7],Potency [8],Potency [9],Potency [10],outcome [11],Potency [12],"activity change, positive = activation [13]",Potency [14],Potency [15],Potency [16],Potency [17],Potency [18],Potency [19]
O=C(O)CCCc1c[nH]c2ccccc12,inactive,inactive,inactive,inactive,inactive,inactive,inactive,inactive,inactive,inactive,inactive,inactive,11.9%,inactive,inactive,inactive,,,
COc1ccc(C(=O)NCc2ccc(OCCN(C)C)cc2)cc1OC,inactive,inactive,inactive,inactive,inactive,,inactive,,inactive,inactive,inactive,inactive,-0.159% [at 42.5 µM],inactive,inactive,inactive,inactive,,
O=P(O)(O)Oc1ccccc1,inactive,inactive,inactive,inactive,inactive,,,,inactive,inactive,inactive,,,inactive,inactive,inactive,inactive,,
CC(C)(C)S,inactive,inactive,inactive,inactive,inactive,inactive,inactive,,,inactive,inactive,inactive,,inactive,inactive,inactive,inactive,,
CC(=O)NNC(C)=O,inactive,inactive,inactive,inactive,inactive,inactive,inactive,inactive,inactive,inactive,inactive,inactive,,inactive,inactive,inactive,inactive,,
CC(C)(O)CCc1ccccc1,inactive,inactive,inactive,inactive,inactive,,,inactive,inactive,inactive,inactive,,,inactive,inactive,inactive,inactive,,
CC(C)C1CCC(C(=O)N[C@H](Cc2ccccc2)C(=O)O)CC1 (some centres not stated),inactive,inactive,inactive,inactive,inactive,,,inactive,inactive,inactive,inactive,,,inactive,inactive,inactive,inactive,,
C=CC(=O)NC(C)C,inactive,inactive,inactive,inactive,inactive,inactive,inactive,,inactive,inactive,inactive,inactive,4.77%,inactive,inactive,inactive,inactive,,
Cc1ccc(S(=O)(=O)NC(=O)NC2CCCCC2)cc1,inactive,inactive,inactive,inactive,inactive,,,inactive,inactive,inactive,inactive,,,inactive,inactive,inactive,inactive,,
Cc1cccc2sc(N)nc12,inactive,,inactive,inactive,inactive,,,,inactive,inactive,inactive,,,inactive,inactive,inactive,inactive,inactive,
COc1ccc(-c2cc(=S)ss2)cc1,,15.5 µM (active),inactive,inactive,inactive,,,inactive,inactive,inactive,,,,inactive,,inactive,inactive,inactive,23.7 µM (active)
